Compound activity deposited in PubChem by The Scripps Research Institute Molecular Screening Center.
DAX1 inh-1: DAX1 (NR0B1) inhibitors, primary screen, cell-based, HEK293, Gal4-DAX1, luciferase luminescence | Nuclear receptor subfamily 0 group B member 1 (Homo sapiens), P51843 | HEK293 Gal4-DAX1 luciferase reporter | inhibition, % at 6.75 µM | 0.99% of 340,000 active | AID 504766, 2011;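 active = inhibition above the mean over all tested compounds plus 3 SD, cut at about 4.2% in these data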;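 note: inhibition shows as a rise in luminescence from relieved DAX1 repression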
Target sequence (P51843 207-470 limits assumed): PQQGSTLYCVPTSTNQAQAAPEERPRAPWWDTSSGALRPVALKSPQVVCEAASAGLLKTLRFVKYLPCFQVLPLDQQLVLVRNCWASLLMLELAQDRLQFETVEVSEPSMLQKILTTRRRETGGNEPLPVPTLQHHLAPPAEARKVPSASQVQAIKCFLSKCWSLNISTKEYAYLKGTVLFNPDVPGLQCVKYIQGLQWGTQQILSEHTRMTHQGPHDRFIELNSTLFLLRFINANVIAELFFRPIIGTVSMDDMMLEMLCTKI
hcDAF-12 act: H. contortus DAF-12 nuclear receptor activators, primary screen, cell-based, luminescence, HEK293, lit1-tk-luc reporter; HEK293 hcDAF-12 lit1-tk-luc reporter; 0% DMSO, 100% Δ7-dafachronic acid; activation, % at 6.8 µM; 1.4% of 370,000 active; AID 652067, 2013;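 active = activation above the mean of all tested compounds plus 3 SD, cut at about 5.5% in these data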
DAX1 inh-2: DAX1 (NR0B1) inhibitors on StAR promoter, primary screen, cell-based, luminescence, SF-1 (NR5A1), full-length DAX-1 | 1.1% of 370,000 active | HEK293T StAR-luciferase reporter, SF-1/DAX-1 repression relief | AID 652010, 2013 | inhibition, % at 6.8 µM;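 active = inhibition above the mean over all tested compounds plus 3 SD, cut at about 3.6% in these data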;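 note: higher inhibition means more luminescence from relief of DAX-1 repression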
ssDAF-12 act: S. stercoralis DAF-12 nuclear receptor activators, primary screen, cell-based, luminescence, HEK293, GRIP1 co-expression, lit1-tk-luc. Nuclear hormone receptor DAF-12 (Strongyloides stercoralis). HEK293 ssDAF-12/GRIP1 lit1-tk-luc reporter; % of 3 µM dafachronic acid response. activation, % at 6.8 µM. 1% of 370,000 active. AID 652126, 2013;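 active = activation above the mean over all tested compounds plus 3 SD, cut at about 0.9% in these data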
hgDAF-12 ag: H. glycines DAF-12 receptor agonists, primary screen, cell-based, luminescence, HEK293, GAL4 fusion, UAS-luciferase | activation, % at 6.8 µM | 1.8% of 370,000 active | HEK293 GAL4-hgDAF12 UAS-luciferase reporter, agonist luminescence; normalized to butyrate control;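 active = activation above a cutoff set at the mean of all screened compounds plus 3 SD, cut at about 10% in these data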
A number is an active result; i = inactive; nt = no result given. Hits are enriched below; roughly 4.1% of the tested compounds scored in any of these assays.

SMILES	DAX1 inh-1	hcDAF-12 act	DAX1 inh-2	ssDAF-12 act	hgDAF-12 ag
COc1ccc(NC(=O)C(c2ccccc2F)n2c(=O)c(-c3cc4ccccc4[nH]3)nc3ccccc32)cc1 (centres undefined)	nt	i	i	i	12.2
O=C(NCC(c1ccco1)N1CCCC1)c1cc2ccccc2s1 (centres undefined)	i	i	i	0.9	i
Cc1cccc(NC(=O)CCc2c(C)nn(-c3ccc(N4CCCCC4)nn3)c2C)c1	i	i	3.8	i	i
CCOC(=O)C1CCCN(C(=O)c2cc3cc4ccc(OC)cc4nc3o2)C1 (centres undefined)	i	nt	nt	nt	nt
COC(=O)c1ccc(Cn2ccc3ccc(-c4ccc5ccn(C(=O)c6ccccc6OC)c5c4)cc32)cc1	nt	i	i	i	i
O=C(O)CSc1nnc(NC(=O)c2ccc3c(c2)OCO3)s1	i	i	i	i	i
Cc1cccc2c(C(=O)O)c3c(nc12)CCCCC3	i	i	i	i	i
COc1ccc(NC(=O)c2cc(C(C)C)on2)c(OC)c1	i	6.4	i	i	i
Cc1cc(-c2n[nH]c(=S)n2N=Cc2ccc(OCc3ccccc3)cc2)n[nH]1	nt	i	i	i	i
CS(=O)(=O)c1ccc2nc(NC(=O)c3ccccc3)sc2c1	i	i	i	i	11
CC(OC(=O)Cn1[nH]c(=O)c2ccccc2c1=O)C(=O)Nc1cccc(Cl)c1 (centres undefined)	4.2	i	i	i	i
Cc1ccc(-c2nc3c4ccccc4ccn3c2Cc2cccc(Cl)c2)cc1	nt	i	i	i	i
CCN1CCN(C(=O)C2=CC(c3ccc(C)cc3)=NS(=O)(=O)N2C)CC1	4.5	i	i	i	i
CCn1cc(C(=O)NCCCN2CCC(C)CC2)c(=O)c2cc(S(=O)(=O)N3CCOCC3)ccc21	i	i	3.7	i	i
Cc1nn(Cc2ccccc2)c(Cl)c1/C=N/NC(=O)c1cccnc1	i	i	i	14.9	i
Cn1c(N)c(C(=O)CN2CCN(S(=O)(=O)c3ccccc3C#N)CC2)c(=O)n(C)c1=O	i	i	i	i	i
Cn1nc(-c2ccccc2)nc1-c1ccccc1	i	6.3	i	i	i
COC(=O)c1cc(-c2cccc(OCc3ccccc3)c2)c(=O)n2c1CCC2	nt	i	i	i	i
CC(=O)C1=C(O)C(=O)N(C)C1c1ccccc1[N+](=O)[O-] (centres undefined)	i	i	i	2.0	i
CCOc1ccc(-c2noc(-c3csc([C@@H]4C[C@H](O)[C@@H](CO)O4)n3)n2)cc1	nt	i	i	i	i
CC(=O)c1ccc(OCCn2c(SCC(=O)O)nc3ccccc32)cc1	i	6.4	i	i	i
O=C(c1ccc(F)cc1)C1CCN(c2ncnc3sccc23)CC1	nt	i	nt	i	i
O=C(O)c1cccc([N+](=O)[O-])c1C(=O)Nc1ccc2ccccc2c1	i	6.5	i	1.8	i
CS(=O)(=O)Nc1cccc(-c2cnc3ccccc3n2)c1	4.3	i	i	i	i
C=CCOC(=O)C1=C(C)NC(SCC(=O)N(CC)CC)=C(C#N)C1c1ccccc1 (centres undefined)	i	i	i	i	i
SMILES	DAX1 inh-1	hcDAF-12 act	DAX1 inh-2	ssDAF-12 act	hgDAF-12 ag
CCN=C1NC(c2ccccc2C(F)(F)F)C(C(=O)OC)=C(C)N1Cc1ccc(C(F)(F)F)cc1 (centres undefined)	nt	i	i	i	i
Cc1cnc(NC(=O)c2cccs2)s1	i	6.2	i	i	12
Cc1cc(/C=C(\C#N)C(=O)Nc2ccccc2)c(C)n1-c1ccc2c(c1)OCO2	i	i	i	i	i
O=C(Cn1cc(C(F)(F)F)ccc1=O)N1CCc2ccccc2C1	i	i	i	1.0	i
COCCCN1C(=O)[C@H](CC(=O)N2CCC(c3ccccc3)CC2)[C@]2(C(=O)OC)CCCCC=C12	nt	i	i	i	i
O=C(CSc1nnc(C2COc3ccccc3O2)o1)Nc1nccs1 (centres undefined)	4.4	nt	nt	nt	nt
CCCCNC(=O)Cn1cnc([N+](=O)[O-])n1	4.8	i	i	i	i
O=C(NC1CCCCC1)c1ccc([N+](=O)[O-])o1	i	nt	nt	nt	nt
O=C(NC(=S)Nc1ccc(N2CCCCC2)cc1)c1cccs1	i	i	i	i	12
Cc1ccc(-n2nnnc2SCC(=O)NCC2(N3CCOCC3)CCCCC2)c(C)c1	i	i	i	i	i
O=C(C1=C(O)C(=O)N(CC2CCCO2)C1c1ccc(Cl)cc1)c1ccco1 (centres undefined)	i	i	i	i	i
COc1cccc(CNC(=O)[C@H]2CCCN2C(=O)[C@H]2CCCN2C(=O)c2ccc(OC(F)(F)F)cc2)c1	nt	i	i	i	i
C(=NN1CCCCCC1)c1ccc2c(c1)OCO2	4.3	i	i	i	i
COc1cc([N+](=O)[O-])ccc1NC(=O)c1cccc(NC(=O)C(C)C)c1	i	i	i	i	i
CCC(=O)NCCc1nc2cc(NC(=O)c3cccs3)ccc2n1C	i	i	3.6	i	i
Cc1cccnc1CCNC(=O)CCc1nnc(CCc2ccccc2)o1	4.7	i	i	i	i
C=CCc1c(C)nc(N2CCSCC2)[nH]c1=O	4.3	i	i	i	i
COC(=O)[C@]12C[C@H](CC(=O)NCC34CC5CC(CC(C5)C3)C4)C(=O)N(Cc3cccc4ccccc34)C1=C[C@H](C1CCCC1)O[C@@H]2C	nt	i	i	i	i
O=C(NC(=S)N1CCc2ccccc21)C1CCC1	i	5.7	i	i	i
Cc1c(C)c2c(C)nn(-c3ccccc3)c2[nH]c1=O	i	i	i	i	i
Cc1ccc(C(=O)Cn2cnc3ccccc3c2=O)cc1C	i	i	i	i	i
O=C(c1cccs1)N1CCc2ccccc21	i	i	i	i	i
C[C@@H]1CN([C@@H](C)CO)C(=O)CCCn2cc(nn2)CO[C@H]1CN(C)C(=O)c1ccncc1	nt	i	i	i	i
COc1cc(-c2nc3ccc(N4CCN(C)CC4)cc3[nH]2)cc(OC)c1OC	i	i	i	i	i
O=C(NCCc1ccccc1)OCc1cn(-c2ccc(Cl)cc2)nn1	nt	i	i	i	i
SMILES	DAX1 inh-1	hcDAF-12 act	DAX1 inh-2	ssDAF-12 act	hgDAF-12 ag
CC(C)C1CC(N(C)C)=CC(=S)N1 (centres undefined)	nt	i	i	i	i
COc1ccc(-c2cnc3ccccc3n2)cc1NC(=O)CNC(=O)c1ccccc1	i	i	i	1.2	i
O=C1C(=O)N(Cc2ccc(-c3ccc(Cl)nc3)cc2)c2ccc(OC(F)(F)F)cc21	nt	i	nt	i	i
COc1cccc(NC(=O)C2CCCN2C(=O)NCc2ccccc2)c1 (centres undefined)	nt	i	i	i	i
CCCCS(=O)(=O)N1CCCc2nc(-c3ccc(OC)cc3)ccc21	nt	i	i	i	i
O=C(N/N=C\c1ccc(Cl)cc1)c1sccc1-n1cccc1	i	i	i	i	i
